Measured values reported in PubChem BioAssay.
Activity calls are given as the source filed them.

What was measured:
[1] = system: Human papillomavirus type 1a protein E7 (residues 44-93); test: HPV1a E7 fragment binders on microarrays, primary screen, biochemical, small-molecule microarray, residues 44-93, 635 nm fluorescence (AID 1108); conditions: small-molecule microarray binding, fluorescence 635 nm; higher = more signal;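 also: E7 fragment applied at 1 µg/mL in TBST for 1 h at 4 C; score combines spot fluorescence with its signal to noise ratio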
[2] = modulators of HCV replicon luciferase signal, primary screen, HCV replication inhibitor project, Huh7 cells, luciferase reporter (AID 1109); conditions: 48 h, higher = more signal;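 also: huh7 hepatoma cells harbouring a luciferase neomycin HCV replicon reporter; luciferase luminescence as measure of HCV replicon replication; test concentration not given here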
[3] = target: Left-right determination factor 2 (Homo sapiens) (UniProt O00292); test: LEFTY2 binders on small-molecule microarrays, primary screen, biochemical, small-molecule microarray, 635 nm fluorescence scan (AID 1110); conditions: LEFTY2 binding, higher = more signal
Left-right determination factor 2 (Homo sapiens), sequence (O00292 whole entry, looked up): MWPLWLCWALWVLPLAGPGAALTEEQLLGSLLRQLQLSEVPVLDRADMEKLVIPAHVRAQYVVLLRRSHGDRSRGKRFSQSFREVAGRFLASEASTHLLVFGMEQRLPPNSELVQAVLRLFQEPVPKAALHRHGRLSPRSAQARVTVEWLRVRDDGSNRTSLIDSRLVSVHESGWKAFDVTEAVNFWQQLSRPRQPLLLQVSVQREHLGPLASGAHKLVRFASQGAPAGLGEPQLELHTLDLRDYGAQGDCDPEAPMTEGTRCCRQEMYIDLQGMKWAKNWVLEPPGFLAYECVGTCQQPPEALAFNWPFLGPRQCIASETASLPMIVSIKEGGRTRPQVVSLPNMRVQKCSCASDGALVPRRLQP

[4] = target: Calmodulin-1 (Homo sapiens) (UniProt P0DP23); test: CALM1 binders on microarrays, EGTA buffer, profiling panel, biochemical, small-molecule microarray, Cy5-labelled CALM1 (AID 1111); conditions: Cy5-CALM1 binding fluorescence, higher = more signal;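 also: labelled calmodulin applied in Tris saline Tween buffer holding calcium plus EGTA and DTT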
[5] = target: Calmodulin-1 (Homo sapiens) (UniProt P0DP23); test: calcium-bound CALM1 binders on microarrays, profiling panel, artefact control for SMM control-protein annotation, biochemical, small-molecule microarray, Cy5-labelled CALM1, plus calcium (AID 1112); conditions: Cy5-CALM1 binding fluorescence, higher = more signal;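 also: score merges spot fluorescence with signal to noise from triplicate slides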
[6] = small-molecule microarray binders of probe aWnt5a, primary screen, biochemical, biotinylated probe, 635/667 nm fluorescence (AID 1113); conditions: higher = more signal;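 also: score merges 667 nm fluorescence intensity with signal-to-noise per printed feature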
[7] = small-molecule microarray binders of probe aShh, primary screen, biochemical, biotinylated probe, 635/667 nm fluorescence (AID 1114); conditions: higher = more signal;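 also: probe is biotin-labelled aShh protein from a stem cell growth factor screen; measures binding of labelled protein to compounds printed on the slide; score merges feature fluorescence at 667 nm with signal-to-noise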
[8] = small-molecule microarray binders of probe aNog, primary screen, biochemical, biotinylated probe, 635/667 nm fluorescence (AID 1115); conditions: higher = more signal;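 also: probe is biotinylated aNog protein used at 0.15 µg/mL for 1 h at 4 C; z-score combines 667 nm fluorescence of each spot with its signal to noise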
[9] = target: Torsin-1A-interacting protein 1 (Homo sapiens) (UniProt Q5JTV8); test: LAP1 binders from COS7 cell lysate, primary screen, small-molecule microarray, 635/667 nm fluorescence (AID 1116); conditions: COS7-hLAP1 lysate binding, 635 nm fluorescence, higher = more signal
Torsin-1A-interacting protein 1 (Homo sapiens), sequence (Q5JTV8 whole entry, looked up): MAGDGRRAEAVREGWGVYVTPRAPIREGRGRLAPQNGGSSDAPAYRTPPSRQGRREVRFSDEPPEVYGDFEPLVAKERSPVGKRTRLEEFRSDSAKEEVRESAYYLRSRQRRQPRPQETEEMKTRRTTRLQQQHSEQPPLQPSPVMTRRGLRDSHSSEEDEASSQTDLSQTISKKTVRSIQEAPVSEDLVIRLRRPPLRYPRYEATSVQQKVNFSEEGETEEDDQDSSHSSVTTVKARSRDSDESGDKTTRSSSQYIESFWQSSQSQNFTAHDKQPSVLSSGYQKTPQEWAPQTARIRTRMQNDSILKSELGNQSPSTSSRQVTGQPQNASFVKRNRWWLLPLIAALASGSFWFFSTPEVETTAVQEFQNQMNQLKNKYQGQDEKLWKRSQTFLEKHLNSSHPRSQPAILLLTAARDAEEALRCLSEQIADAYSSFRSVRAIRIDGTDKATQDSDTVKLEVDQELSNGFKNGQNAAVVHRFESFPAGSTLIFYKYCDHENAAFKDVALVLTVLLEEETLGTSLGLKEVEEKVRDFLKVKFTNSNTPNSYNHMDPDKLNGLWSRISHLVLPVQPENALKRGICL

[10] = target: Alpha-bungarotoxin (Bungarus multicinctus) (UniProt P60615); test: alpha-bungarotoxin binders on microarray, profiling panel, artefact control for SMM control protein annotation, biochemical, small-molecule microarray, Alexa647 label, 635/667 nm fluorescence (AID 1117); conditions: alpha-BTX-A647 binding fluorescence, higher = more signal
Alpha-bungarotoxin (Bungarus multicinctus), sequence (P60615 whole entry, looked up): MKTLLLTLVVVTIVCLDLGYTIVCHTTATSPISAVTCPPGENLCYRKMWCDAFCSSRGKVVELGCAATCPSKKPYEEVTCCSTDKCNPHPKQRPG

Albumin (Bos taurus) = Albumin (Bos taurus) (UniProt P02769); test: bovine serum albumin binders on microarray, profiling panel, artefact control for SMM control protein annotation, biochemical, small-molecule microarray, Alexa647 label, 635/667 nm fluorescence (AID 1118); conditions: BSA-A647 binding, fluorescence 635 nm, higher = more signal;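 also: score merges 667 nm emission intensity and signal-to-noise per printed compound spot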
Albumin (Bos taurus), sequence (P02769 whole entry, looked up): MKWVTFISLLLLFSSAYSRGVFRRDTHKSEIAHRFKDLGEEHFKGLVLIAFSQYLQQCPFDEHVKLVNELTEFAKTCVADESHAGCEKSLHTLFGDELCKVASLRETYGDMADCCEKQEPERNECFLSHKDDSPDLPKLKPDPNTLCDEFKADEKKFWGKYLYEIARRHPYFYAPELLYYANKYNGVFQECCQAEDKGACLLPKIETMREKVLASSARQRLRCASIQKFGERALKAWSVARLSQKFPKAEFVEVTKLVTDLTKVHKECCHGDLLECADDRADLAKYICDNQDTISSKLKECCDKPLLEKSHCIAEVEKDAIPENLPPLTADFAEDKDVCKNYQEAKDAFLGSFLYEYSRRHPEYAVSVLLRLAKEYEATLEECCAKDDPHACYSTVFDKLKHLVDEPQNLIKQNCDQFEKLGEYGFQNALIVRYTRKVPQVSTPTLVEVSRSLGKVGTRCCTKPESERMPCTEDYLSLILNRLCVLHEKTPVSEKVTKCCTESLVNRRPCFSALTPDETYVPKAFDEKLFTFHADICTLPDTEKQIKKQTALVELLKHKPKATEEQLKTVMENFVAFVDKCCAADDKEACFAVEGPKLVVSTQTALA

[11] = small-molecule microarray binders of probe aXIP, primary screen, biochemical, NeuroSMM set, 635/667 nm fluorescence (AID 1119); conditions: higher = more signal, called active from +8 up or from −8 down;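 also: probe is the protein aXip251-270 applied at 1 µg/mL to compound-printed slides; binding of probe to printed compounds measured as 667 nm fluorescence plus signal to noise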
[12] = small-molecule binders of probe aNOTCH3, primary screen, biochemical, small-molecule microarray, 635/667 nm fluorescence (AID 1120); conditions: higher = more signal;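 also: probe is a biotin-tagged antibody raised against NOTCH3 rather than NOTCH3 protein; score merges spot fluorescence near 667 nm with spot signal to noise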
[13] = small-molecule binders of probe aNOTCH2, primary screen, biochemical, small-molecule microarray, 635/667 nm fluorescence (AID 1121); conditions: higher = more signal;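 also: score merges feature fluorescence read at 667 nm with its signal to noise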
[14] = target: Carbonic anhydrase 2 (Homo sapiens) (UniProt P00918); test: CAII small-molecule binders, profiling panel, biochemical, small-molecule microarray, Alexa647-labelled CAII (AID 1122); conditions: CAII-A647 binding fluorescence, higher = more signal
[15] = COS7 lysate on small-molecule microarray, probe aHis, 635 nm (AID 1123); conditions: COS7 cell lysate, fluorescence, higher = more signal;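 also: z-score combines 667nm fluorescence intensity with signal-to-noise per printed compound spot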
[16] = compound binding in COS7 lysate, probe aLAP1, primary screen, cell lysate, small-molecule microarray (AID 1124); conditions: probe aLAP1, fluorescence, higher = more signal;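 also: lysate comes from COS7 cells expressing LAP1 and is applied at 0.3 µg/mL; score merges spot fluorescence near 667 nm with signal-to-noise over triplicate slides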
Sam68 (KHDRBS1) = test: Sam68 small-molecule binders, primary screen, biochemical, small-molecule microarray, 635 nm fluorescence (AID 1125); conditions: small-molecule microarray binding, higher = more signal;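 also: score merges 667 nm channel intensity with signal to noise over triplicate slides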
[17] = system: Chordin-like protein 2 (CHRDL2); test: CHRDL2 small-molecule binders, primary screen, biochemical, small-molecule microarray, 635 nm fluorescence (AID 1126); conditions: small-molecule microarray binding, fluorescence 635 nm; higher = more signal;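 also: printed compound slides probed with Chrdl2 protein at 4 µg/mL for 1 h at 4 C; score merges 667 nm emission intensity with signal to noise over three replicate slides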
[18] = target: Concanavalin-A (Canavalia ensiformis) (UniProt P02866); test: ConA small-molecule binders, primary screen, artefact control for SMM control protein annotation, biochemical, small-molecule microarray, Alexa647 label, 635 nm (AID 1127); conditions: ConA-A647 binding fluorescence, higher = more signal;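 also: z combines 667 nm emission intensity with signal-to-noise across three replicate slides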
Concanavalin-A (Canavalia ensiformis), sequence (P02866 whole entry, looked up): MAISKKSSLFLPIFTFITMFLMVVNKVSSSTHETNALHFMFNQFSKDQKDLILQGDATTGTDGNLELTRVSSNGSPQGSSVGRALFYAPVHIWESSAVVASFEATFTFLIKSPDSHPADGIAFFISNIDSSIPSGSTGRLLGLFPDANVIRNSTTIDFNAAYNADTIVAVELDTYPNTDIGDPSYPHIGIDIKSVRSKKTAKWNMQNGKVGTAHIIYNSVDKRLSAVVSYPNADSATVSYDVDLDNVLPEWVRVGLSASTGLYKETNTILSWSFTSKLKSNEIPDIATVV

Compound | composite z-score [1] | z-score [2] | composite z-score [3] | composite z-score [4] | composite z-score [5] | composite z-score [6] | composite z-score [7] | composite z-score [8] | composite z-score [9] | composite z-score [10] | composite z-score (Albumin (Bos taurus)) | composite Z-score [11] | composite z-score [12] | composite z-score [13] | composite z-score [14] | composite z-score [15] | composite z-score [16] | composite z-score (Sam68 (KHDRBS1)) | composite z-score [17] | composite z-score [18]
C=C(/C(=C/C[C@H](OC(=O)c1ccncc1)c1ccc(CO)o1)c1cc(C(=O)OC)ccc1OC)C(C)C | 1.31 | -0.706 | 0.34 | -0.0383 | -0.748 | 0.0037 | 0.235 | -0.0247 | 0.602 | 0.0818 | 0.0703 | -0.442 (inactive) | -0.0414 | -0.116 | 0.541 | 1.4 | 0.285 | 1.05 | 0.85 | 0.557
CO[C@H]1O[C@H](CO)[C@@H](OC(=O)Nc2ccc3c(c2)OCO3)[C@H](OC(=O)c2cc3ccccc3[nH]2)[C@H]1OC(=O)c1cc2ccccc2[nH]1 | -0.343 | -1.99 | 0.117 | -0.418 | -0.83 | -0.168 | -0.0709 | -0.315 | 0.0724 | 0.279 | 0.429 | 0.993 (inactive) | -0.0932 | -0.0875 | 0.402 | -0.0481 | 0.0757 | 0.12 | 0.725 | -0.391
CC(C)N1C(=O)C[C@@](C(=O)NCCCN(C)C)(c2ccc([N+](=O)[O-])cc2)[C@H]1c1ccc(CO)cc1 | -0.218 | -0.581 | -0.438 | -0.194 | -0.774 | -0.113 | 0.0062 | -0.141 | 0.0945 | 0.942 | -0.0399 | 0.183 (inactive) | 0.0628 | -0.0698 | 0.573 | -0.185 | 0.0653 | -0.579 | -0.0507 | -0.158
CC(C)(C)N1CC=CC23O[C@@H]4C=CCCOC(=O)C4[C@H]2C(=O)N(CCO)[C@@H]3C1=O (stereo not given in full) | -0.282 | 0.361 | -0.475 | -0.504 | -0.511 | -0.0924 | -0.0146 | 0.0417 | -0.108 | 1.37 | -0.0163 | -0.391 (inactive) | -0.13 | 0.226 | 0.282 | -1.09 | -0.155 | -0.889 | -0.267 | -1.39
Cc1ccc(S[C@]2(C(=O)O)CC(=O)N(Cc3cc(C(F)(F)F)cc(C(F)(F)F)c3)[C@@H]2c2ccc(CO)cc2)cc1 | -0.0234 | -0.0295 | -2.28 | -0.743 | 0.168 | -0.226 | -0.0483 | -0.0733 | -0.155 | -0.876 | -1.78 | -0.483 (inactive) | -0.512 | -0.154 | 0.65 | 1.23 | 0.549 | -0.25 | -2.37 | -1.24
C=CCN1C(=O)[C@@]2(O[C@@H](CCn3cc([C@H](O)c4ccccc4)nn3)[C@H]([Si](C)(C)c3ccc(OC)cc3)[C@H]2C)c2cc(N3CCC3=O)ccc21 | 0.627 | -3.39 | 0.225 | 0.249 | 0.294 | -0.15 | -0.138 | 0.15 | 0.116 | 0.359 | 0.292 | 0.346 (inactive) | -0.132 | -0.189 | 0.489 | 0.901 | 0.249 | 0.636 | 0.163 | 0.0967
C[C@@H]1NC(=O)[C@@]23C(=O)N[C@@H](Cc4ccccc4)C2[C@H](C)[C@@]2(C)O[C@H]2C3/C=C/C/C=C\CNC(=O)[C@@H]2CCCN2C1=O (stereo not given in full) | -0.496 | 0.606 | -0.301 | -0.535 | -0.556 | -0.196 | -0.0553 | -0.122 | -0.313 | -0.123 | -0.397 | -0.433 (inactive) | -0.078 | -0.139 | 0.742 | -0.0175 | -0.11 | -1 | 0.18 | -0.327
CC(CO)N1C(=O)[C@@H]2[C@H]3C(=O)OCC=C[C@H]3OC23C=CCN(Cc2ccccc2)C(=O)[C@@H]13 (stereo not given in full) | -1.13 | -0.254 | -0.509 | -0.216 | -0.324 | 0.206 | -0.211 | -0.273 | -0.5 | -0.221 | 0.407 | -0.106 (inactive) | -0.308 | -0.22 | 0.905 | -0.851 | -0.419 | -1.17 | -0.42 | -0.325
CCCNC(=O)[C@@]1(c2ccc([N+](=O)[O-])cc2)CC(=O)N(C2CCCCC2)[C@@H]1c1ccc(CO)cc1 | 1.5 | -0.887 | 0.357 | 0.653 | -0.0681 | -0.0285 | 0.446 | -0.0216 | 1.2 | 0.764 | 0.0308 | 0.173 (inactive) | 0.135 | -0.0406 | 0.66 | 2.01 | 0.999 | 1.25 | 0.19 | 0.95
COCCCNC(=O)[C@@]1(Cc2ccccc2N=[N+]=[N-])COC(c2ccc(OCCCO)cc2)=N1 | 1.44 | -0.899 | 0.185 | 1.43 | 0.414 | 0.0165 | 0.284 | 0.747 | 2 | 2.18 | 0.538 | 0.889 (inactive) | 0.125 | -0.0928 | 0.31 | 2.27 | 0.398 | 1.05 | -0.938 | 1.1
CCCCCCc1nc(C2CC2)cc2c1[Si](C(C)C)(C(C)C)OC2 | -1.03 | -0.622 | -0.53 | 0.208 | 0.0599 | -0.184 | -0.214 | -0.0784 | -0.476 | -0.221 | -0.858 | 0.289 (inactive) | -0.197 | -0.176 | -0.513 | -0.535 | -0.0031 | -0.826 | -0.463 | -0.334
CC(=O)NCCCC[C@@H]1NC(=O)[C@@H]2C[C@H](C(=O)NCCCC[N+](C)(C)C)[C@H](c3ccc(O)cc3)N2C1=O | 0.364 | -0.307 | 1.35 | -0.206 | 0.32 | -0.0758 | 0.366 | 0.33 | 1.06 | 1.57 | -0.763 | 0.0463 (inactive) | 0.271 | -0.0467 | 0.514 | 1.18 | -0.111 | 1.29 | 1.35 | 1.16
